{"source": "PubChem BioAssay (EPA / NIEHS)", "key": {"[1]": {"target": "Nucleoli Translocation, AR (gene 367) (UniProt P10275)", "sequence (P10275 whole entry, looked up)": "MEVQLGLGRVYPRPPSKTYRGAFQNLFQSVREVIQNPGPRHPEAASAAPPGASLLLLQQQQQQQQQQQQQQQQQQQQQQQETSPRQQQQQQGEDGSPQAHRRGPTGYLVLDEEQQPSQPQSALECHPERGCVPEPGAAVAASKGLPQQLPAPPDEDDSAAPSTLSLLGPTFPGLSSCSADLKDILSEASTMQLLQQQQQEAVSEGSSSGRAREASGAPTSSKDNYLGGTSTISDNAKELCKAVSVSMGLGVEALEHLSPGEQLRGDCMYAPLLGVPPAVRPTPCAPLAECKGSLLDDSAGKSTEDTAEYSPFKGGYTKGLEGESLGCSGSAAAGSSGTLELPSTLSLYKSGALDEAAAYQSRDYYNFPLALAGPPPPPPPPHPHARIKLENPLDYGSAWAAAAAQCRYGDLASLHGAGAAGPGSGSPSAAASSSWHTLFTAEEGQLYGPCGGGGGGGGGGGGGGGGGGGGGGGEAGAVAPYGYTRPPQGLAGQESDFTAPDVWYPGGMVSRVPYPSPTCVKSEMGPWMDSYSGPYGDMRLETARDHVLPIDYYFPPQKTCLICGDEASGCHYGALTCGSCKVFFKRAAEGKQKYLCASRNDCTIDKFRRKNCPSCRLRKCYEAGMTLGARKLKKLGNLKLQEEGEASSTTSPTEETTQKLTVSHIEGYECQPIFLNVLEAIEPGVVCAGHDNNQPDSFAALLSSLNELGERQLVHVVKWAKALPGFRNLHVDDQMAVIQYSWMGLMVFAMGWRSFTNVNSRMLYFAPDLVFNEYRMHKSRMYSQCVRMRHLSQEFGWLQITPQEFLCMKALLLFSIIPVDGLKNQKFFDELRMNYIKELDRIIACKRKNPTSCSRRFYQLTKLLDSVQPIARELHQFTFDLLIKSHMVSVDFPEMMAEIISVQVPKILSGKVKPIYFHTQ", "assay": "UPITT_HCI_U2OS_AR_TIF2_Nucleoli_Antagonist: University of Pittsburgh U2OS Androgen Receptor-Transcriptional Intermediary Factor 2 (AR-TIF2) Antagonism High Content Imaging Assay for Nucleoli Translocation (AID 2283997; active means hit-call score of the fitted dose curve at least 0.9, where 1 is the maximum)", "how_it_was_run": "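An antagonist-mode imaging screen: engineered U2OS (AR-RFP, TIF2-GFP) exposed to 20 uM compound, 0.2% DMSO. Activity reflects nucleolar red fluorescence change relative to DHT baseline.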"}, "[2]": {"target": "Ratio of Nucleoli Translocation and Cytoplasm, AR (gene 367) (UniProt P10275)", "sequence (P10275 whole entry, looked up)": "as above", "assay": "UPITT_HCI_U2OS_AR_TIF2_Nucleoli_Cytoplasm_Ratio_Agonist: University of Pittsburgh U2OS Androgen Receptor-Transcriptional Intermediary Factor 2 (AR-TIF2) Agonism High Content Imaging Assay for Ratio of Nucleoli Translocation and Cytoplasm (AID 2284000; active means hit-call score of the fitted dose curve at least 0.9, where 1 is the maximum)", "how_it_was_run": "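Primary screen at 20 uM final (0.2% DMSO), then triplicate confirmation and dose-response from 0.195 to 50 uM final (0.5% DMSO). Cells: U2OS with AR-RFP and TIF2-GFP. Endpoint is the nucleoli/cytoplasm red-fluorescence ratio, gain-of-signal vs DMSO.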"}, "[3]": {"assay": "CCTE_Harrill_HTTr_Apoptosis_DMEM_24hr: (Pilot) CCTE's 24-hour Apoptosis Assessment for the High-Throughput Transcriptomics (HTTr) Platform, in MCF-7 cells cultured in DMEM + 10% fetal bovine serum, Harrill Lab (AID 2283983)", "how_it_was_run": "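Caspase-3/7 activity read by high-content imaging (CellEvent Green reagent) 24 h after dosing. MCF-7 cells grown in DMEM with 10% FBS received an eight-point concentration series; fits were bidirectional versus DMSO.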"}, "[4]": {"assay": "CCTE_Harrill_HTTr_Apoptosis_PRF_DMEM_6hr: (Pilot) CCTE's 6-hour Apoptosis Assessment for the High-Throughput Transcriptomics (HTTr) Platform, in MCF-7 cells cultured phenol red-free DMEM + 10% charcoal-stripped fetal bovine serum, Harrill Lab (AID 2283984)", "how_it_was_run": "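Caspase-3/7 activity (CellEvent Green) read by high-content imaging 6 h after dosing, eight concentrations. Cells: MCF-7, phenol red-free DMEM with 10% charcoal-stripped serum. Curves fit both directions against DMSO.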"}, "[5]": {"assay": "CCTE_Harrill_HTTr_Apoptosis_PRF_DMEM_24hr: (Pilot) CCTE's 24-hour Apoptosis Assessment for the High-Throughput Transcriptomics (HTTr) Platform, in MCF-7 cells cultured in phenol red-free DMEM + 10% charcoal-stripped fetal bovine serum, Harrill Lab (AID 2283986)", "how_it_was_run": "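Eight concentrations tested for 24 h on MCF-7 grown in charcoal-stripped serum, phenol red-free DMEM. High content imaging of CellEvent Caspase 3/7 Green signal gives apoptosis read-out, fitted both ways relative to DMSO.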"}, "[6]": {"system": "DIO1 (gene 1733)", "assay": "CCTE_GLTED_hDIO1: CCTE's human Deiodinase 1 (DIO1) Inhibition Assay, Great Lakes Toxicology and Ecology Division (GLTED) Lab (AID 2283987; active means hit-call score of the fitted dose curve at least 0.9, where 1 is the maximum;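 further: isolated human DIO1 enzyme in a cell-free setup rather than cells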)", "protocol": "CCTE_GLTED_hDIO1 is a cell-free, single-readout assay designed to test the inhibitory activity of chemicals toward human iodothyronine Deiodinase type 1 (DIO1) enzyme. Enzyme is incubated in presence of test chemical for 3 hours during which uninhibited enzyme liberates free iodide from substrate. Free iodide is measured in a second step using the Sandell-Kolthoff method.CCTE_GLTED_hDIO1 is the assay component measured from the CCTE_GLTED_hDIO1 assay. It is designed to make measurements of enzyme activity, a form of enzyme reporter, as detected with absorbance signals by spectrophotometry.Data from the assay component CCTE_GLTED_hDIO1 was analyzed into 1 assay endpoint. This assay endpoint, CCTE_GLTED_hDIO1, was analyzed in the positive analysis fitting direction relative to DMSO as the negative control and baseline of activity. Using a type of enzyme reporter, loss-of-signal activity can be used to understand changes in the enzymatic activity as they relate to the gene DIO1. Furthermore, this assay endpoint can be referred to as a primary readout, because the performed assay has only produced 1 assay endpoint. To generalize the intended target to other relatable targets, this assay endpoint is annotated to the 'deiodinase' intended target family, where the subfamily is 'deiodinase Type 1'.\n[…] assay, developed at Great Lakes Toxicology and Ecology Division (GLTED) within the EPA's Center for Computational Toxicology and Exposure (CCTE), is designed to test the chemicals' ability to inhibit DIO1. Assay is based on iodide release measured by the Sandell-Kolthoff method and is run in 96-well plate format with assay plates run in triplicate (n=3). The method used for the deiodinase assay was largely based on Renko et al. (2012, 2015). These works describe the utilization of the SK reaction to measure deiodinase-liberated iodide in a 96-well-plate format. […]"}, "[7]": {"assay": "CCTE_Simmons_MITO_basal_resp_rate: CCTE's HepG2 Seahorse XF Respirometric Screening Assay at Basal Respiratory State, Simmons Lab (AID 2284001)", "settings": "actives raise or lower the signal", "how_it_was_run": "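Readout is oxygen consumption rate after test compound injection, measured by Seahorse XF in HepG2 cells. Seven concentrations from 125 nM up to 100 uM final are tested, and activity in either direction is fitted against DMSO.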"}, "[8]": {"assay": "CCTE_Simmons_MITO_max_resp_rate: CCTE's HepG2 Seahorse XF Respirometric Screening Assay at Maximal Respiratory State [uncoupled], Simmons Lab (AID 2284002)", "settings": "actives raise or lower the signal", "how_it_was_run": "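Uncoupled (FCCP) respiration of HepG2 cells served as the endpoint, with measurements at 6-minute intervals across a 72-minute run and compounds dosed at 7 concentrations up to 100 uM final.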"}, "[9]": {"assay": "CCTE_Simmons_MITO_inhib_resp_rate: CCTE's HepG2 Seahorse XF Respirometric Screening Assay at Inhibited Respiratory State [full ETC block], Simmons Lab (AID 2284006)", "settings": "actives raise or lower the signal", "how_it_was_run": "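This endpoint is the respiration rate remaining after rotenone/antimycin A block, in HepG2 cells on a Seahorse XF96. Chemicals spanned 125 nM–100 uM final, in three biological replicates. OCR was read every 6 minutes for 72 minutes and compared with DMSO vehicle.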"}, "[10]": {"assay": "CCTE_Simmons_MITO_viability: CellTiter-Glo Viability Assessment for CCTE's HepG2 Seahorse XF Respirometric Screening Assay [post-hoc], Simmons Lab (AID 2284007; active means hit-call score of the fitted dose curve at least 0.9, where 1 is the maximum;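 on AC50: cells exposed to chemical for 90 min before the ATP read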)", "how_it_was_run": "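Luciferase-coupled ATP read-out after the Seahorse run: HepG2 cells treated 90 minutes with test chemical, 7-point series of 125 nM–100 uM final, in triplicate biological runs. Vehicle DMSO; dichlone as positive control over 8 concentrations.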"}}, "note": "Inconclusive results are not listed. Calls of active or inactive are those of the source. How the source made its calls, unless noted: active means hit-call score of the fitted dose curve at least 0.9, where 1 is the maximum; inactive means score below 0.9.", "data": [{"smiles": "CSC(=O)c1cccc2nnsc12", "values": [{"measurement": "AC50", "setting": "[1]", "result": "50 µM (active)"}, {"measurement": "outcome", "setting": "[2]", "result": "inactive"}]}, {"smiles": "CCOC(=O)COc1cc(-n2ncc(C(F)(F)F)c(C)c2=O)c(F)cc1Cl", "values": [{"measurement": "outcome", "setting": "[2]", "result": "inactive"}]}, {"smiles": "COC(=O)CSc1cc(N=c2sc(=O)n3n2CCCC3)c(F)cc1Cl", "values": [{"measurement": "outcome", "setting": "[1]", "result": "inactive"}, {"measurement": "outcome", "setting": "[2]", "result": "inactive"}]}, {"smiles": "S=C([S-])NCCNC(=S)[S-].[Mn+2]", "values": [{"measurement": "outcome", "setting": "[3]", "result": "inactive"}, {"measurement": "outcome", "setting": "[4]", "result": "inactive"}, {"measurement": "outcome", "setting": "[5]", "result": "inactive"}, {"measurement": "AC50", "setting": "[6]", "result": "35.7 µM (active)"}]}, {"smiles": "CC1(C)C(C=C(Cl)Cl)C1C(=O)OCc1cccc(Oc2ccccc2)c1", "note": "(stereo unspecified)", "values": [{"measurement": "outcome", "setting": "[1]", "result": "inactive"}, {"measurement": "outcome", "setting": "[2]", "result": "inactive"}]}, {"smiles": "N[C@@H](Cc1cc(I)c(Oc2ccc(O)c(I)c2)c(I)c1)C(=O)O", "values": [{"measurement": "outcome", "setting": "[3]", "result": "inactive"}, {"measurement": "outcome", "setting": "[4]", "result": "inactive"}, {"measurement": "outcome", "setting": "[5]", "result": "inactive"}, {"measurement": "AC50", "setting": "[7]", "result": "6.61 µM (active)"}, {"measurement": "outcome", "setting": "[8]", "result": "inactive"}, {"measurement": "outcome", "setting": "[9]", "result": "inactive"}]}, {"smiles": "CC(=O)[C@H]1CC[C@H]2[C@@H]3CCC4=CC(=O)CC[C@]4(C)[C@H]3CC[C@]12C", "values": [{"measurement": "AC50", "setting": "[7]", "result": "10.1 µM (active)"}, {"measurement": "AC50", "setting": "[8]", "result": "13.4 µM (active)"}, {"measurement": "outcome", "setting": "[9]", "result": "inactive"}, {"measurement": "outcome", "setting": "[10]", "result": "inactive"}]}, {"smiles": "Oc1ccc(C(c2ccc(O)cc2)C(Cl)(Cl)Cl)cc1", "values": [{"measurement": "AC50", "setting": "[7]", "result": "18.8 µM (active)"}, {"measurement": "AC50", "setting": "[8]", "result": "21.7 µM (active)"}, {"measurement": "outcome", "setting": "[9]", "result": "inactive"}]}, {"smiles": "O=C(c1ccc(O)cc1O)c1ccc(O)cc1O", "values": [{"measurement": "AC50", "setting": "[1]", "result": "10.1 µM (active)"}, {"measurement": "outcome", "setting": "[2]", "result": "inactive"}, {"measurement": "AC50", "setting": "[7]", "result": "34.6 µM (active)"}, {"measurement": "outcome", "setting": "[8]", "result": "inactive"}, {"measurement": "outcome", "setting": "[9]", "result": "inactive"}, {"measurement": "outcome", "setting": "[10]", "result": "inactive"}]}, {"smiles": "C[C@]12CC[C@@H]3c4ccc(O)cc4C[C@@H](CCCCCCCCCS(=O)CCCC(F)(F)C(F)(F)F)[C@H]3[C@@H]1CC[C@@H]2O", "note": "(stereo partly specified)", "values": [{"measurement": "outcome", "setting": "[3]", "result": "inactive"}, {"measurement": "outcome", "setting": "[4]", "result": "inactive"}, {"measurement": "outcome", "setting": "[5]", "result": "inactive"}, {"measurement": "outcome", "setting": "[1]", "result": "inactive"}, {"measurement": "outcome", "setting": "[2]", "result": "inactive"}]}, {"smiles": "O=C(O)C1(C(=O)Nc2ccc(Cl)cc2Cl)CC1", "values": [{"measurement": "outcome", "setting": "[1]", "result": "inactive"}, {"measurement": "outcome", "setting": "[2]", "result": "inactive"}, {"measurement": "outcome", "setting": "[7]", "result": "inactive"}, {"measurement": "AC50", "setting": "[8]", "result": "37.8 µM (active)"}, {"measurement": "outcome", "setting": "[9]", "result": "inactive"}, {"measurement": "AC50", "setting": "[10]", "result": "29.3 µM (active)"}]}]}
